One assay concerns the target T1, ETS1 (UniProt P14921).
T1 sequence: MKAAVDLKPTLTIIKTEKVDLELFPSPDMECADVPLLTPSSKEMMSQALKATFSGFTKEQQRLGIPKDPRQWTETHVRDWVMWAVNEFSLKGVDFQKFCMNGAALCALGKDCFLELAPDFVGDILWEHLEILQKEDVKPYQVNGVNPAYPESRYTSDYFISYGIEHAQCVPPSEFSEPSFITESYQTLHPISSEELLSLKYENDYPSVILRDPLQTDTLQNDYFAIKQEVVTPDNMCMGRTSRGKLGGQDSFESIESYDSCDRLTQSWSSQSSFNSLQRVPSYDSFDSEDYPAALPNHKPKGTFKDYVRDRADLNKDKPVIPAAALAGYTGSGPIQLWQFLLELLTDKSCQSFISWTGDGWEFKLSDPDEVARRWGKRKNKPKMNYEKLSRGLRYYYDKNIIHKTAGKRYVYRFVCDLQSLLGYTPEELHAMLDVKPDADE
Put plainly: ETS1 binding intensity (PBM fluorescence) in presence of RUNX1, normalised to ETS1-only experiment (arbitrary fluorescence units); higher = stronger binding. The following applies: ETS1 concentration 1 nM; RUNX1 concentration 25 nM.
RUNX1, sequence (Q01196 whole entry): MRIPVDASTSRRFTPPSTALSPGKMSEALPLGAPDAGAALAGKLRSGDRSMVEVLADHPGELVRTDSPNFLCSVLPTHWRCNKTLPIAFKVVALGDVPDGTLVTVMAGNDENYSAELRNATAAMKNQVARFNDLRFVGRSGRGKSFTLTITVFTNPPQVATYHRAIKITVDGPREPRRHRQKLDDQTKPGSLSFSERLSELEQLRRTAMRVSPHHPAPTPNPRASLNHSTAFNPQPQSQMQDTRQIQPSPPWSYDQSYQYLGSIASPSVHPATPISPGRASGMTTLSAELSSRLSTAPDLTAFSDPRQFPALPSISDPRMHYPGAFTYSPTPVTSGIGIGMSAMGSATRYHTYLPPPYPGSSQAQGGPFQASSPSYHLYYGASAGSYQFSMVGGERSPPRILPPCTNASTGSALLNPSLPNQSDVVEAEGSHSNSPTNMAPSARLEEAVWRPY
In the case of AGTTTCTCAGCTTCCTGTGTGGTTTTCTTGATCTGC, the ETS1 binding intensity came to 2630.
On the same count and under the same terms, the same measure for CCAACACAGGAAATAATTTGAAACCACAATCAGAAA: 4460; for GAGCATAGCCTAGCAGGATGTGGTTAAATACATTTG: 32800; for GGACCCAGCAGAGGATGTGGTTACAGGGCCATGATA: 5450.
The same measure, in the same setting: under AAGACAACATCCTGCCGGCACAGCCTGCGGGTTACT stands 1480; under GCAGCATTTCCTGACTTCTTCGCCCCTGTGGTTGCA, 480; under TGAGAAAACAGGAAGCGCCCAGTCACCACAGAAAGC, 5290.
The same measure, in the same setting: under GTGTGGAAGGAGGAAGCGAGAATGTGGTTACTTAGG stands 1890; under ACTGCACGGCTGGGAGGATGTGGTCACACACGCCAC, 11400.
For the sequence GACCAATGTAAACAAGGATGTGGGTTCTCCGGCCAC, the ETS1 binding intensity came to 3290.
Still for that read-out and setting: the same measure for AGACGGGACCGGAAGCCGGGCCGCAGGCGGCCGGGC: 6650.
On the same count and under the same terms, under TCCTCCGTTTCCGTAGTTCCGAGTTGCGGTTTCTCC stands 3790; under TTAAGGAGCTTCCGGGGCCGCGGGTAGAGGCGGGTG, 741; under ATGGGGAACGGGAAATACGGCGGGAACCACAATCGC, 1700.
On the same count and under the same terms, the same measure for CCAGTACCCCACTTCCTGACCAAACCACAAAGGTCA: 2450.
For the sequence TATGGGGCCGGAAGCCATTCACCACAAACACTGTGT, the ETS1 binding intensity is 9050.
Still for that read-out and setting: under CTGCTGGCGTTCCCGGATGTGCGGTGGCGGTGCTAC stands 9340.
On the same count and under the same terms, under GCGAGACGCGGAAGAGGCTTGCGGTTGACCAAAGAA stands 2010; under GATACCCAGCCAGCGGAAGTGCGGTTAACTGCCCGA, 18400.
On to CCTGGGCAAGGCCGGATGCCTGTGGCTTCCAGGCTG, for which the ETS1 binding intensity was found to be 3350.
On to CTGGTTTCATTTCCGGGTGCGGCTTCTGTCATAAAG, for which the ETS1 binding intensity was determined as 2350.
For GCACCCGGCACTACTTCCCGACCCGCATCCCCCGCC, the ETS1 binding intensity was found to be 683.
Same read-out and setting: the same measure for ATGAACCACTTCCTGTGTGTTCCCACAGAGGTCAGG: 4320; for TTGCACACGTGGGCGGGAAGTGGTTAAGCGGCCTCA: 4280.
Still for that read-out and setting: the same measure for TCATTTCCTCTGGTGTTATTGTGTTGTGGTTTTAAG: 1560; for GCAGAAGAGGAAATGGTTTGCCTGTGCGGTGGGGGA: 3280.
On the same count and under the same terms, the same measure for GTTGAGTAGTGACAGGAAGTGACCGCAAGGGGGCGC: 44800.
As for AATCCAACACTTCCTCCTCCACCGCAGAAAGGCAAC, the ETS1 binding intensity worked out at 966.
On the same count and under the same terms, the same measure for CGGAGGCGGCCGGAAGTAGCGCTGCGGTTGGCAGCT: 64100.
The same measure, in the same setting: the same measure for TGATAAAACACAGGATGTGGTAAGGGAGCTGGCCAA: 14200.
In the case of CCAAAATTGCCACGGAAACCACATCTTTCAGGCGAG, the ETS1 binding intensity came to 687.
The same measure, in the same setting: the same measure for CTGAGTGAGACAGGATGTGGGCAGACCTCTAACACA: 11000; for GCCCCCGGAAGCTGTCGCCCCGTGCGGTGTGTGCTG: 2000.
The same measure, in the same setting: under AGCCTTAATTACCCGGAAGTGCGGTCCCAGGGACTT stands 12200.
On the same count and under the same terms, under GCGGGAAAAGGGAAGTTTGCGGGAGGTCAAATCCAC stands 550; under TACGTCACTTCCGGGCCGCCGTCCTGCGGGCAAGGG, 3920.
In the case of AGCTAGACTACAGGAGGAAACCACAGCCTAAACCAG, the ETS1 binding intensity was 1030.
In the case of TTCAGAAAAAAAGGAAGTGGTAAATTCTTGCTGATT, the ETS1 binding intensity came out at 3620.
As to TGCAGTCGTGAAAAAGGAAGTGGTTAAAGTGGATAC, the ETS1 binding intensity came to 9240.
Consider CAGGGCACCTCCTACTTCCCCCCGCAGATAACTACC, for which the ETS1 binding intensity turned out to be 1010.

Another assay concerns the target RUNX1 (UniProt Q01196). Put plainly: RUNX1 binding intensity (PBM fluorescence) in presence of ETS1, normalised to RUNX1-only experiment (arbitrary fluorescence units); higher = stronger binding. To be noted: RUNX1 concentration 2 nM; ETS1 concentration 25 nM. As to the method: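 Cooperative gcPBM on 36-bp genomic probes with neighbouring ETS1 and RUNX1 sites. Recombinant human RUNX1 (2 nM) was incubated alone or with ETS1 (25 nM) and detected with anti-RUNX1 antibody plus Alexa488 secondary. Values are medians over 4 replicate spots; the RUNX1+ETS1 data were normalised to the RUNX1-only data. The probes sit in constant array flanks that are not printed.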
In the case of AGTTTCTCAGCTTCCTGTGTGGTTTTCTTGATCTGC, the RUNX1 binding intensity amounted to 4280.
Same read-out and setting: under CCAACACAGGAAATAATTTGAAACCACAATCAGAAA stands 3290; under GAGCATAGCCTAGCAGGATGTGGTTAAATACATTTG, 1970.
Same read-out and setting: under GGACCCAGCAGAGGATGTGGTTACAGGGCCATGATA stands 2170.
With AAGACAACATCCTGCCGGCACAGCCTGCGGGTTACT, the RUNX1 binding intensity amounted to 1420.
Still for that read-out and setting: under GCAGCATTTCCTGACTTCTTCGCCCCTGTGGTTGCA stands 1690; under TGAGAAAACAGGAAGCGCCCAGTCACCACAGAAAGC, 1330.
Same read-out and setting: under GTGTGGAAGGAGGAAGCGAGAATGTGGTTACTTAGG stands 1190.
The same measure, in the same setting: under ACTGCACGGCTGGGAGGATGTGGTCACACACGCCAC stands 1350; under GACCAATGTAAACAAGGATGTGGGTTCTCCGGCCAC, 1190.
AGACGGGACCGGAAGCCGGGCCGCAGGCGGCCGGGC: the RUNX1 binding intensity was 1240.
Still for that read-out and setting: under TCCTCCGTTTCCGTAGTTCCGAGTTGCGGTTTCTCC stands 15200.
Still for that read-out and setting: the same measure for TTAAGGAGCTTCCGGGGCCGCGGGTAGAGGCGGGTG: 1420; for ATGGGGAACGGGAAATACGGCGGGAACCACAATCGC: 1020.
Same read-out and setting: the same measure for CCAGTACCCCACTTCCTGACCAAACCACAAAGGTCA: 8080; for TATGGGGCCGGAAGCCATTCACCACAAACACTGTGT: 3610.
CTGCTGGCGTTCCCGGATGTGCGGTGGCGGTGCTAC: the RUNX1 binding intensity worked out at 1570.
For GCGAGACGCGGAAGAGGCTTGCGGTTGACCAAAGAA, the RUNX1 binding intensity is 4310.
The same measure, in the same setting: the same measure for GATACCCAGCCAGCGGAAGTGCGGTTAACTGCCCGA: 11100.
On the same count and under the same terms, under CCTGGGCAAGGCCGGATGCCTGTGGCTTCCAGGCTG stands 1060; under CTGGTTTCATTTCCGGGTGCGGCTTCTGTCATAAAG, 2460; under GCACCCGGCACTACTTCCCGACCCGCATCCCCCGCC, 1320.
On the same count and under the same terms, the same measure for ATGAACCACTTCCTGTGTGTTCCCACAGAGGTCAGG: 7110.
In the case of TTGCACACGTGGGCGGGAAGTGGTTAAGCGGCCTCA, the RUNX1 binding intensity turned out to be 1210.
Regarding TCATTTCCTCTGGTGTTATTGTGTTGTGGTTTTAAG, the RUNX1 binding intensity worked out at 3040.
For GCAGAAGAGGAAATGGTTTGCCTGTGCGGTGGGGGA, the RUNX1 binding intensity was 999.
Still for that read-out and setting: the same measure for GTTGAGTAGTGACAGGAAGTGACCGCAAGGGGGCGC: 3540.
For AATCCAACACTTCCTCCTCCACCGCAGAAAGGCAAC, the RUNX1 binding intensity worked out at 2670.
On the same count and under the same terms, under CGGAGGCGGCCGGAAGTAGCGCTGCGGTTGGCAGCT stands 6060.
On the same count and under the same terms, the same measure for TGATAAAACACAGGATGTGGTAAGGGAGCTGGCCAA: 4550.
Same read-out and setting: the same measure for CCAAAATTGCCACGGAAACCACATCTTTCAGGCGAG: 1620; for CTGAGTGAGACAGGATGTGGGCAGACCTCTAACACA: 3230.
Regarding GCCCCCGGAAGCTGTCGCCCCGTGCGGTGTGTGCTG, the RUNX1 binding intensity was determined as 1330.
Still for that read-out and setting: under AGCCTTAATTACCCGGAAGTGCGGTCCCAGGGACTT stands 1710.
GCGGGAAAAGGGAAGTTTGCGGGAGGTCAAATCCAC: the RUNX1 binding intensity came out at 968.
On the same count and under the same terms, under TACGTCACTTCCGGGCCGCCGTCCTGCGGGCAAGGG stands 2270.
Same read-out and setting: under AGCTAGACTACAGGAGGAAACCACAGCCTAAACCAG stands 1410; under TTCAGAAAAAAAGGAAGTGGTAAATTCTTGCTGATT, 1500.
On the same count and under the same terms, under TGCAGTCGTGAAAAAGGAAGTGGTTAAAGTGGATAC stands 1520.
Turning to CAGGGCACCTCCTACTTCCCCCCGCAGATAACTACC, the RUNX1 binding intensity amounted to 906.
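Throughout, for RUNX1 binding intensity (PBM fluorescence) in presence of ETS1, normalised to RUNX1-only experiment: Full-length recombinant human ETS1 or RUNX1 bound to double-stranded 36-bp genomic probes on microarrays, detected by protein-specific primary antibody and Alexa488 secondary, spot fluorescence as median of four replicate spots.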
